High-throughput results (PubChem BioAssay)
Most compounds without a hit are left out; they make up all but 11% or so of the library.
Pf growth 48h – P. falciparum growth inhibition at 48 hours (one generation). P. falciparum luciferase growth in erythrocytes, 48 h. Potency, µM (titrated, usually from 28.7 µM), for inactives: at the highest dose activity change, negative = inhibition, actives largely listed as inhibitors. 310,000 compounds, 5.9% hits
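Luciferase-expressing parasites in RBCs, 2% Hct / 0.1% parasitemia final; RPMI 1640 + 0.5% Albumax; 37 C, 5% CO2, one generation; luminescence read-out, lower signal = inhibition.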
HCV inhibitor – blocks hepatitis C virus | Huh7.5.1 HCVcc-Cre infection, luciferase reporter, 44 h | Potency, µM (series often up to 41.8 µM), for inactives: top-dose activity change, negative = inhibition, most hits filed as inhibitors | 340,000 compounds, 3.4% hits | AID 651820
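A cell-based infection assay in which seeded cells (1,000 per well) receive test compound after 4 h, are inoculated with HCVcc-Cre at approximately 0.5 moi, and are incubated 44 h before luminescence detection.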
AmpC no deterg – AmpC beta-lactamase inhibition without detergent. P00811. Potency, µM (titrated, usually from 57.1 µM), inactives show at the top dose activity change, negative = inhibition, hits mostly inhibitors. AmpC nitrocefin hydrolysis, absorbance 480 nm, 0.0001% Triton. 330,000 compounds, 0.52% hits;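 further: plate controls were no compound for no effect and no enzyme for full effect; nearly all actives have a fitted effect of over 20% in size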
Target sequence (P00811 whole entry, looked up): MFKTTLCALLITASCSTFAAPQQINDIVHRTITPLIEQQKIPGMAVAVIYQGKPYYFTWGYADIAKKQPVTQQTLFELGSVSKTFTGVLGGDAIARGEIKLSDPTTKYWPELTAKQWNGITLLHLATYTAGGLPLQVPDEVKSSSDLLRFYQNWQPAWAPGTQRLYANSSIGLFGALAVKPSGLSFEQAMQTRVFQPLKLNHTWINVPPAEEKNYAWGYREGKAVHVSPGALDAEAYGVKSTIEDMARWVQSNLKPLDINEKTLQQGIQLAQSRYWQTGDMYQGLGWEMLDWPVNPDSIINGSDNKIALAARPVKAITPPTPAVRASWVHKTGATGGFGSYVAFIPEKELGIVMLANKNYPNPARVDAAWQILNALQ
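AmpC (5.3 nM in the dispensed reagent) in 20 mM phosphate pH 7.0 with 0.01% (detergent screen) or 0.0001% Triton X-100 was preincubated with compounds for 15 min at room temperature. Nitrocefin was then added from an 800 uM solution, and hydrolysis was followed at 480 nm.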
Pf growth 96h – inhibits malaria parasite growth, 96 h | P. falciparum luciferase reporter growth, 96 h | 320,000 compounds, 6.9% hits | AID 504834 | Potency, µM (titrated, usually from 28.7 µM), inactives show at the top dose activity change, negative = inhibition, actives largely listed as inhibitors
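Erythrocytes infected with luciferase-expressing P. falciparum were dispensed at 2% hematocrit and 0.05% parasitemia (final), then incubated with compounds 96 hours at 37 C in 5% CO2. Luminescence after detection reagent addition reported growth.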
AmpC inh detg – AmpC beta-lactamase inhibition with detergent present. P00811. AmpC hydrolysis of nitrocefin, absorbance 480 nm, 0.01% Triton. Potency, µM (series often up to 114 µM), without a hit: top-dose activity change, negative = inhibition, usual class: inhibitors. 370,000 compounds, 0.041% hits. AID 485294;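 further: 0% = no-compound wells and -100% = no-enzyme wells; nearly all actives have a fitted effect of over 25% in size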
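20 mM phosphate pH 7.0 + 0.01% (detergent screen) or 0.0001% Triton X-100; 5.3 nM AmpC reagent; cpd preinc 15 min RT; nitrocefin (800 uM stock) to start; A480 q20 s × 4 min; Activity was normalised to no-enzyme and no-compound control wells.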
AMA1 RON2 block – inhibitors of Plasmodium falciparum AMA1-RON2 interaction; AlphaScreen AMA1-biotinylated RON2 peptide binding; AID 720542; 360,000 compounds, 0.2% hits; Potency, µM (series often up to 58.2 µM), for the others: at the highest dose activity change, negative = inhibition, most hits filed as inhibitors;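 further: 0% = vehicle wells and -100% = peptide control; nearly all actives have a fitted effect of over 45% in size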
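AMA1 (3D7) with his tag at 25 nM final met compounds first, then biotinylated RON2 peptide at 25 nM; detection used donor plus acceptor beads, 10 µg/mL apiece, read by AlphaScreen after 30 min at room temperature.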
Numbers without * were called inactive; ? = inconclusive; . = no result given; ! = not active in a repeat; [ ] = dose if it differs, or a comment. The call rests on the fitted dose curve; in most records, active means well fitted curve in the direction sought with a large enough effect; inconclusive means small, poorly fitted or top-dose-only effect, or another doubt; inactive means no such curve, though single readings can be large; an effect the other way counts as inactive or inconclusive. Unless noted, on the % scale 0 is the no-effect control and ±100 the full control effect; potency means the concentration at half of the fitted maximal effect.

SMILES | Pf growth 48h | HCV inhibitor | AmpC no deterg | Pf growth 96h | AmpC inh detg | AMA1 RON2 block
CCN(CC)S(=O)(=O)c1ccc(OCC(=O)NCc2ccco2)cc1 | 3% | -6% | 9% | -13% | 7% | -12%
Cc1ccc(-n2c(SCn3nnc4ccccc4c3=O)nnc2-c2cccnc2)c(C)c1 | 10µM* | -11% | 76% | ? | -18% | -5%
CCN(C(=O)c1cn(C)c(=O)c2cc(OC)c(OC)cc12)c1ccccc1C | 5% | -14% | 24% | . | 2% | -12%
CC(C)Oc1cc(O)c2c(=O)c(-c3ccc(O)cc3)coc2c1 | 86% | -29% | -25% | 2.9µM* | ? | -5%
O=C(CSc1nc2c(c(=O)[nH]1)CCCC2)Nc1cccc(O)c1 | . | . | . | . | 6% | .
Cc1cc(C)c2[nH]c(=O)c(CN(CC3CCCO3)C(=S)Nc3ccccc3)cc2c1 (stereo not drawn) | -9% | 0% | -20% | -5% | -13% | -2%
CC(C)OCCCN(C)C1CCN(S(=O)(=O)c2ccc(-c3cc(C(F)(F)F)no3)s2)CC1 | 12µM* | ? | 82% | ? | 0% | 2%
Cc1cccc(Cl)c1NC(=O)N1CCN(c2ccnc3cc(Cl)ccc23)CC1 | ? | ? | -1% | ? | -4% | -1%
CCCCN1CCc2c(c3ccccc3n2Cc2ccccc2)C1 | 10µM* | ? | 13% | 6.6µM* | -16% | -19%
Cc1cc(C)cc(OCC(=O)Nc2ccc3c(c2)OCO3)c1 | 22% | ? | -14% | ? | 6% | 10µM*
CN(C)c1ccc(S(=O)(=O)NCC(=O)NCCC2=CCCCC2)cc1[N+](=O)[O-] | 12µM* | -3% | -2% | ? | 0% | -9%[11.6 µM]
COc1cc(C2CC(=O)C=C(O)C2)cc(OC)c1OC (stereo not drawn) | 5.9µM* | 1% | 18% | ? | ? | -8%
COc1ccccc1N1C(N)=NC(N)=NC12CCCCC2 | ? | 14% | -19% | 13µM* | 0% | 23%
CN(C)C(=O)C(CCN1CCC(O)(c2ccc(Cl)cc2)CC1)(c1ccccc1)c1ccccc1 | 2.9µM* | ? | 49% | 2.9µM*! | -14% | 4%
C=CC(=O)Nc1cccc(Oc2ccnc3[nH]ccc23)c1 | . | 34%[8.37 µM] | . | . | . | 25µM*
COc1cc(/C=N/O)ccc1OCc1ccc(Cl)cc1 | 245% | . | -14% | 19% | -7% | .
CCOC(=O)N1CCN(c2nc3ccccc3nc2C(C#N)C(=O)NCCc2ccccc2)CC1 (stereo not drawn) | 7.4µM* | 3% | -7% | ? | -15% | -2%
Cc1ccnc(NC(=O)Nc2ccc3c(c2)N(C)C(=O)CS3)c1 | 100% | ? | -10% | 13µM* | ? | -6%
CCN1CCCc2cc(CN(CCN3CCOCC3)C(=S)Nc3cccc(C)c3)ccc21 | ? | -38% | 122% | 12µM* | -3% | 14µM*
CCOC(=O)C1=C(C)N=c2s/c(=C\c3ccc(OCC(=O)O)cc3)c(=O)n2C1c1ccccc1 (stereo not drawn) | 7.4µM* | 1% | 69% | 10µM* | -1% | -3%
Cn1ncc2c(NCc3cccc(Cl)c3)ncnc21 | . | . | . | . | -3% | .
Cc1ccc(Nc2nc(-c3cccnc3)cs2)cc1C | -33% | ? | -27% | ? | -3% | -16%
O=C(Nc1cccc(C(F)(F)F)c1)c1ccc(F)c(S(=O)(=O)N2CCc3ccccc3C2)c1 | . | . | . | . | 4% | .
O=S(=O)(Nc1ccc(C(F)(F)F)cc1)c1ccc2c(c1)OCCO2 | . | . | . | . | -2% | .
Cc1ccn2c(=O)cc(COc3ccc(NC(=O)COc4ccc(C)c(C)c4)cc3)nc2c1 | . | . | . | . | -1% | .
SMILES | Pf growth 48h | HCV inhibitor | AmpC no deterg | Pf growth 96h | AmpC inh detg | AMA1 RON2 block
Cc1cccc(-c2nc3scc(CCNS(=O)(=O)c4ccc(Oc5ccccc5)cc4)n3n2)c1 | . | . | . | . | 0% | .
c1cncc(C(c2nnnn2C2CCCCC2)N2CCCCC2)c1 (stereo not drawn) | 15µM* | 18% | 16% | -4% | 3% | 15%
CCN(CC)CCC[C@H](C)Nc1ccnc2cc(Cl)ccc12 | 0.048µM* | . | . | 0.043µM* | . | .
CCc1cc(-c2[nH]ncc2-c2ccc([N+](=O)[O-])cc2)c(O)cc1OC | 4.7µM* | ? | -37% | -29% | -1% | 72%
Cc1cc(C#Cc2c(-c3ccccc3)n(C)c3ccccc23)ccc1F | ? | -13%[8.37 µM] | -35% | 5.9µM* | -2% | 13%
CC(=O)N1CCc2cc(Br)cc(S(=O)(=O)N3CCCCCC3)c21 | 3.3µM* | -15% | 88% | 0% | -6% | -6%
COc1ccc(CCNC(=O)CN(C)S(=O)(=O)c2cccs2)cc1OC | -2% | 8% | -12% | ? | -1% | -5%
COc1ccc(C2=NOC(Cn3nc(C(=O)NCc4cccs4)cc3-c3ccccc3)C2)cc1 (stereo not drawn) | ? | 10µM* | -6% | ? | -3% | -1%
CCN(CC(=O)Nc1cccc(S(=O)(=O)N(C)c2ccccc2)c1)Cc1cccs1 | ? | 35µM* | -9% | ? | -8% | -7%[11.6 µM]
COc1ccc(S(=O)(=O)N(CC(=O)NCc2ccco2)c2ccc(C)cc2)cc1OC | -2% | 6% | 41% | -2% | -10% | 9%
C=CCN=C1SC(C)C(=O)N1S(=O)(=O)c1ccccc1 (stereo not drawn) | 6% | ? | -24% | 7.4µM* | ? | 11%
CSc1ncc(C(C)=O)c(C)n1 | -6% | 16% | -23% | 37% | -8% | -11%
CCC(C)NC(=O)C1CC(c2cccc(OC)c2)=NO1 (stereo not drawn) | 9% | 12% | -3% | 10µM* | 0% | 7%
O=C(NCc1ccc(F)cc1)C(c1cccnc1)N(C(=O)c1csnn1)c1ccccc1 (stereo not drawn) | -26% | 12% | -4% | 10µM* | 4% | -6%
